From PubChem BioAssay
Hits are enriched below; roughly 3.7% of the tested compounds scored in any of these assays.
TCR act: activators of T cell receptors. AID 504894. Potency, µM (highest dose often 9.22 µM), for the others: top-dose activation of IL-2 secretion, hits mostly activators. 330,000 tested, under 10 active. primary human leukocytes, anti-CD3, IL-2 HTRF, 48 h; further: % of control where 0% means no effect
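Human primary leukocytes + a-CD3 beads + cpd, 48 hr; IL-2 in supernatant by HTRF (ex 320nm / em 665nm). No co-stimulatory signal supplied.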
FEN1 inhibitor: inhibitors of human flap endonuclease 1; P39748; Recombinant FEN1 flap cleavage, fluorescence, 15 min; Potency, µM (series often up to 114 µM), without a hit: at the highest dose activity change, negative = inhibition, most hits filed as inhibitors; 390,000 tested, 0.35% active; further: potency means the concentration at half of the fitted maximal effect; on the % scale 0 is the no-effect control and ±100 the full control effect; nearly all actives have a fitted effect of over 65% in size
Target sequence (P39748 whole entry, looked up): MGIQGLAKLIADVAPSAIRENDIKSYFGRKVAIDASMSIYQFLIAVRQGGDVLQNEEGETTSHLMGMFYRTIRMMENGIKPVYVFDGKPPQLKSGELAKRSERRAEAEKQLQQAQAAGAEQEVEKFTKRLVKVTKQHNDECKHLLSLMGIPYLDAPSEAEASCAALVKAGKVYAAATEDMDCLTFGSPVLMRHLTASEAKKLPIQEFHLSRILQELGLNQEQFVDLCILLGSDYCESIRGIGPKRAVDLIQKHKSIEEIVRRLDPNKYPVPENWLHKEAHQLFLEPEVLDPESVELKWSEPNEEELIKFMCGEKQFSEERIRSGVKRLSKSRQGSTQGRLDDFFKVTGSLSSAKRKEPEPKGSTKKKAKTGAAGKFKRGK
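Quantitative HTS format: each compound was titrated, incubated with 10 nM nuclease for 15 min at room temperature, then challenged with flap substrate at 50 nM final. Signal change over 15 min gave concentration–effect curves.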
WRN inhibitor: inhibitors of human WRN helicase; Q14191; WRN helicase unwinding, fluorescent forked duplex, kinetic; Potency, µM (highest dose often 114 µM), without a hit: at the top dose activity change, negative = inhibition, usual class: inhibitors; 360,000 tested, 0.46% active; AID 651768; further: potency means the concentration at half of the fitted maximal effect; on the % scale 0 is the no-effect control and ±100 the full control effect; nearly all actives have a fitted effect of over 55% in size
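Kinetic red-fluorescence monitoring (525/598 nm) tracks WRN helicase activity after 100 nM fluorophore-quencher forked duplex and 2 mM ATP are added to 20 nM enzyme pretreated 15 min at room temperature with compound.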
PLK1 PBD inh: blocks phosphopeptide binding to human PLK1 polo-box domain | P53350 | Plk1 PBD binding of FITC phosphopeptide, fluorescence polarization | Potency, µM, without a hit: max response, negative = inhibition, most hits filed as inhibitors | 360,000 tested, 2.8% active; further: potency means the concentration at half of the fitted maximal effect; series mostly up to about 57 µM; on the % scale 0 is the no-effect control and ±100 the full control effect; nearly all actives have a fitted effect of over 65% in size
PI5P4Ka inh: blocks human PI5P4K alpha kinase activity | PI5P4Kalpha enzyme, ADP-Glo luminescence, 60 min; hits give low values | AID 652105 | 330,000 tested, 1.2% active | max response, %; active means max response of -50% or lower; inconclusive means between -30% and -50%; inactive means -30% or higher; further: value at the top dose of about 77 µM; on the % scale 0 is the no-effect control and ±100 the full control effect
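qHTS, 1536-well: enzyme/substrate mix, compound by pin tool, 5 microM ATP final; RT 60 min; ADP-Glo reagents 1 (45 min) then 2 (30 min); luminescence.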
VDR inhibitor: vitamin D3 receptor (human) inhibition; Potency, µM, for inactives: max response, negative = inhibition, usual class: inhibitors; AID 504847; VDR-SRC2-3 peptide fluorescence polarization, 2 h; P11473; 400,000 tested, 0.93% active; further: potency means the concentration at half of the fitted maximal effect; on the % scale 0 is the no-effect control and ±100 the full control effect
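Measured by FP: displacement of SRC2-3 coactivator peptide from VDR by library compounds, following a two-hour ambient incubation.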
Numbers without * were called inactive; ? = inconclusive; · = no result shown; [ ] = remark or other dose. Unless noted, the call rests on the fitted dose curve; in most records, active means well fitted curve in the direction sought with a large enough effect; inconclusive means small, poorly fitted or top-dose-only effect, or another doubt; inactive means no such curve, though single readings can be large; an effect the other way counts as inactive or inconclusive.

SMILES	TCR act	FEN1 inhibitor	WRN inhibitor	PLK1 PBD inh	PI5P4Ka inh	VDR inhibitor
CN(C)Cc1c(C(=O)N/N=C/c2ccc(-c3ccccc3)cc2)nnn1-c1nonc1N	0%	-8%	-5%	21µM*	-9	?
COC(=O)c1ccccc1NC(=O)C1CCCN(c2nnc(C)c3c(C)n(-c4ccccc4)nc23)C1 (centres undefined)	·	-1%	·	·	·	6%
O=c1ccccn1Cc1c(F)cccc1Cl	-51%	-3%	7%	3.4µM*	?	-21%
CCOc1ccc(NC(=O)CCC(=O)c2ccc(Br)cc2)cc1	·	-1%	-1%	21µM*	7	-30%
CSc1nnc(C(C)(C)C)c(=O)n1/N=C/c1ccccc1O	2%	14%	-2%	24µM*	5	?
COc1ccccc1NC(=O)CSc1nnnn1-c1ccccc1F	4%	-10%	-5%	27µM*	-6	-9%
CN(C)C1C(=O)C(C(N)=O)=C(O)[C@@]2(O)C(=O)C3=C(O)c4c(O)ccc(Cl)c4C(O)[C@H]3C[C@@H]12 (some centres undefined)	·	·	·	·	·	-2%
Cc1cccc(COc2ccc(/C=N/NC(=O)c3nnn(-c4nonc4N)c3C)cc2)c1	0%	11%	1%	21µM*	-12	?
O=c1cc(CN2CCN(S(=O)(=O)c3ccc4c(c3)OCCO4)CC2)c2ccc(O)cc2o1	0%	-9%	-20%	-8%	·	13%
Cc1[nH]n(-c2ccccc2)c(=O)c1/C=N/N(c1ccccc1)c1ccccc1	-1%	15%	-7%	19µM*	-7	?
COc1ccc(CNc2ncncc2-c2ccoc2)c(OC)c1	·	·	·	·	·	50µM*
O=C(NC1CCCCC1)n1c(=O)oc2ccc(Cl)cc21	-3%	-11%	-1%	6µM*	·	0%
COCc1nnc(NC(=O)C2CCN(C(=O)c3ccco3)CC2)s1	1%	0%	-3%	27µM*	-19	-8%
S=c1[nH]c(-c2ccccc2)cs1	-1%	0%	?	21µM*	-70*	?
O=c1cc(O)nc(-c2ccccc2)s1	-1%	-1%	-20%	?	-15	-23%
Cc1ccc(S(=O)(=O)N2CCCc3cc(NC(=O)c4c(F)cccc4F)ccc32)cc1	-4%	0%	-8%	27µM*	0	-14%
COc1ccc(/C=N/N=C2/NC(=O)C(CC(=O)O)S2)cc1OCc1ccccc1Cl (centres undefined)	0%[46.1 µM]	-9%	-23%	-24%	?	-18%
C=C(C)[C@@H]1CC[C@]2(C(=O)O)CC[C@]3(C)[C@H](CCC4[C@@]5(C)CC[C@H](O)C(C)(C)[C@@H]5CC[C@]43C)[C@@H]12 (some centres undefined)	·	·	·	·	·	3%
COc1ccc(NC(=S)NNc2ccc(C(=O)O)cc2)cc1	1%	-14%	-1%[11.6 µM]	?	-9	32µM*
O=C(NNC(=O)c1sccc1-n1cccc1)c1ccc(F)cc1	1%	-4%	-4%	-17%	2	-14%
CCOC(=O)C(=O)Nc1nnc(C2CCCCC2)s1	-6%	-3%	-3%	24µM*	-25	-13%
CNC(=O)c1c(NC(=O)c2nc(SCc3ccc(C)cc3)ncc2Cl)sc2c1CCCC2	·	-13%	·	·	·	12%
COC(=O)c1ccc2c(=O)n(CCCCCC(=O)N3CCN(c4ccccc4)CC3)c(=O)[nH]c2c1	-5%	1%	8%	30µM*	-6	?
CN(C(=S)NC(=O)C1(C)CC1(Cl)Cl)c1ccccc1 (centres undefined)	13%	1%	-7%	-2%	9	1%
CCNC(=O)NC(=O)CSc1ccc2ccccc2c1	-10%	-12%	1%	27µM*	-6	?
SMILES	TCR act	FEN1 inhibitor	WRN inhibitor	PLK1 PBD inh	PI5P4Ka inh	VDR inhibitor
COc1ccc2c(c1)CCC2=O	·	-18%	·	·	·	·
CC(C)(C)c1ccc(COC(=O)Nc2ccc(F)cc2)cc1	0%[46.1 µM]	2%	-5%	3%	3	-25%
CC(=O)OCCN1C(=O)c2c(C)nc3ccc(S(=O)(=O)N4CCOCC4)cc3c2C1=O	·	·	·	·	·	-1%
COc1ccc(C(=O)CSc2nnc(-c3ccco3)n2CC2CCCO2)cc1 (centres undefined)	0%	-3%	3%	-14%	-11	-7%
Cc1nn(-c2ccccc2)c2c1C(c1ccco1)C(C#N)=C(N)O2 (centres undefined)	-5%	-3%	-13%	27µM*	2	-23%
O=CNc1cc(-c2ccoc2)cn2c(-c3ccc(F)cc3)cnc12	·	·	-7%[57.1 µM]	?	-60*	·
CCCCSc1nnc2c(n1)OC(c1ccc(Br)s1)N(C(C)=O)c1ccccc1-2 (centres undefined)	·	3%	·	·	·	-14%
Cc1cc(/C=C(\C#N)C(=O)NCc2cccs2)c(C)n1-c1ccccc1F	0%	-7%	-10%	27µM*	4	-18%
CN(C)c1ccc(-c2nc3cnccn3c2Nc2cccc(C(F)(F)F)c2)cc1	·	14%	·	·	·	9%
O=C1c2ccccc2-c2onc3c(N4CCN(CCO)CC4)cc(N4CCN(C(=O)c5ccco5)CC4)c1c23	-5%	45µM*	151%	37%	?	-1%
NC(=O)c1c(NC(=O)CCCn2cnc([N+](=O)[O-])n2)sc2c1CCCC2	-3%	4%	-23%	4.7µM*	-21	45µM*
c1ccc2c(c1)CCCN2	·	-5%	·	·	·	·
Cc1cc(C)nc(NS(=O)(=O)c2ccc(N=Cc3c(C)[nH]n(-c4ccccc4)c3=O)cc2)n1	3%[46.1 µM]	-2%	-13%	27µM*	-9	?
Nc1ccc(C(=O)O)c(O)c1	-5%	17%	-9%	-15%	?	-10%
CCn1nnnc1SCC(=O)N1CCCc2ccccc21	2%[46.1 µM]	7%	-8%	27µM*	-3	-19%
CCOC(=O)C1C(=O)C=C(/C=C/c2ccc(N(C)C)cc2)CC1c1ccccc1 (centres undefined)	3%[46.1 µM]	-5%	50µM*	13%	1	-7%
O=C(O)c1ccccc1NS(=O)(=O)c1cccc(-n2sc3ccccc3c2=O)c1	1%	89µM*	11µM*	3.4µM*	-97*	10µM*
CC(C(=O)Nc1ccc2c(c1)OCCO2)c1ccc([N+](=O)[O-])cc1 (centres undefined)	2%[46.1 µM]	-10%	3%	30µM*	2	-3%
CNC(=O)c1cc(Cl)c(OC)c(OC)c1	9%[46.1 µM]	11%	-27%[57.1 µM]	27µM*	-15	-32%
O=C1c2c([N+](=O)[O-])cc([N+](=O)[O-])cc2S(=O)N1Cc1ccccc1 (centres undefined)	·	-16%	-27%	38µM*	-60*	?
CCN(CC)C(=O)c1sc(NC(=O)C(C)Sc2nc(-c3ccccc3)cc(C(F)(F)F)n2)c(C(=O)OC)c1C (centres undefined)	·	-25%	·	·	·	35µM*
